Assay outcomes deposited in PubChem BioAssay by The Scripps Research Institute Molecular Screening Center.
GPR151 activ: activators of human GPR151; PathHunter beta-arrestin GPR151 cells, luminescence; activation, % at 11.2 µM; hit rate 1% among 650,000; in the data active = activation above about 4.9%;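 note: 0% = median of compound wells and 100% = cells with positive control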
Target sequence (Q8TDV0 whole entry, looked up): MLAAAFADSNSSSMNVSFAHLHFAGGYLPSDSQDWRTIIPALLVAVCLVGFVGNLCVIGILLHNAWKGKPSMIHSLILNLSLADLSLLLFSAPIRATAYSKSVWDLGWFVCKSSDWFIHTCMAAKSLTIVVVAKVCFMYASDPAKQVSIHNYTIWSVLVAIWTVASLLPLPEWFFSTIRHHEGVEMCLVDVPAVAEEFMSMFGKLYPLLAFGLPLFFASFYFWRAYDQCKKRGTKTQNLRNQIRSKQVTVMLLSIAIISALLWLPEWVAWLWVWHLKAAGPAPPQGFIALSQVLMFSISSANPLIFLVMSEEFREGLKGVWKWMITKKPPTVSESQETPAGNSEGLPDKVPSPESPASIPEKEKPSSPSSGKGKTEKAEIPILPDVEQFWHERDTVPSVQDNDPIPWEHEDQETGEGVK
FBW7 activator: human FBW7 E3 ligase activation, primary screen | AlphaScreen FBW7–phospho-cyclin E peptide binding, activator screen | normalized activity (activation), % at 26.1 µM | hit rate 0.13% among 650,000; in the data active = normalized activity above about 1.9%;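 note: purified mutant Fbw7 with reduced substrate affinity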
TEAD-YAP inh: TEAD-YAP interaction inhibition; HEK-TIYL cells, TEAD-Gal4/YAP UAS-luciferase luminescence; AID 1259422; hit rate 1.4% among 640,000; inhibition, % at 9.12 µM; in the data active = inhibition above about 32%;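 note: 0% = median of test compound wells and 100% = reference inhibitor wells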
MITF inh: blocks human microphthalmia-associated transcription factor | AlphaScreen MITF homodimerization, bead proximity signal | hit rate 0.91% among 650,000 | inhibition, % at 2.6 µM | O75030; in the data active = inhibition above about 50%;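 note: 0% = vehicle wells with protein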
GPR151 conf act: human GPR151 activation, confirmation screen | shares compounds with GPR151 activ | GPR151 PathHunter beta-arrestin cells, luminescence, 90 min; % of EA-reagent control over plate median | activation, % at 11.2 µM | 6,700 tested, under 10 active;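 active = mean percent activation across replicates above the confirmation screen cutoff of 4.91%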
GPR119 counter: counter-screen for GPR151 activators: effect on human GPR119; shares compounds with GPR151 activ; GPR119 PathHunter beta-arrestin cells, luminescence, 90 min; 0 = compound-well median, 100 = enzyme-acceptor control; activation, % at 11.2 µM; hit rate 0.3% among 6,700; AID 1508611;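 active = mean percent activation in the counterscreen above 29.09%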;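 note: counterscreen on off-target GPR119 to flag nonselective hits from the GPR151 activator screen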
Starred values were filed as active, the others as inactive; / = no result shown; ! = not active in a repeat. The list is not random: actives were taken first. Their share in the collection is about 3.4%.

SMILES	GPR151 activ	FBW7 activator	TEAD-YAP inh	MITF inh	GPR151 conf act	GPR119 counter
CC(C)CNC(=O)Cn1nnc2ccccc2c1=O	7.7*	0	-9	-2	0	2
Cc1ccc(S(=O)Cc2ccc(C(=O)N3CCN(C(=O)c4ccco4)CC3)o2)cc1 (centres undefined)	0	0	4	7	/	/
CCCCC(=O)NC(=S)NNC(=O)c1ccc(C)c(Br)c1	1	0	8	18	/	/
O=C(CSc1nc2cc(C(=O)NCC3CCCO3)ccc2c(=O)n1Cc1ccco1)NC1CCCC1 (centres undefined)	-1	0	11	-3	/	/
Clc1cccc(N2CCN(c3ncnc4c3nc3n4CCCCC3)CC2)c1	12*	0	41*	8	1	2
CCS(=O)(=O)N1CCC(c2[nH]ncc2-c2cc(C)no2)CC1	5.9*	0	-5	20	1	9
c1ccc(CSc2nnc(SCc3ccccn3)s2)nc1	0	0	-62	2	/	/
O=C1C(c2ccc(F)cc2)N(C2CCCCCCC2)C(=O)CN1C1CCCCCC1 (centres undefined)	8.2*	1	-4	4	-1	0
CC1(C)Oc2ccc(C(=O)N3CCCC3)cc2N(CC(=O)NCc2ccccc2)C1=O	6.1*	0	-2	8	2	8
CCN(CC)C(=O)C1CCCN(c2nc(NCCc3ccc(OC)cc3)c3ncn(C4CCCCC4)c3n2)C1 (centres undefined)	10*	0	-6	12	0	-2
Cc1ccc(OCc2nn3c(-c4ccc(F)cc4)nnc3s2)cc1	2	0	-8	-5	/	/
Cc1cc2c(c(-c3ccc(C(N)=O)cn3)c1)OC(CNC(=O)C13CC4CC(CC(C4)C1)C3)C2 (centres undefined)	7.1*	0	0	-9	0	-3
Cn1c(=O)c2c(ncn2CCn2cnc3c2c(=O)n(C)c(=O)n3C)n(C)c1=O	-2	0	1	2	/	/
COc1ccc2c(c1)-c1c(ssc1=S)C(C)(C)N2C(=O)Cc1ccccc1	6.3*	-1	-16	16	1	10
C[C@H]1C[C@@H]2[C@H]([C@@H](O)C[C@@]3(C)[C@H]2CC[C@]3(O)C(=O)CO)[C@@]2(C)C=CC(=O)C=C12	6.9*!	0	/	3	0	0
COc1ccc(NC(=O)C(C)NS(=O)(=O)c2ccc(C)cc2)cc1OC (centres undefined)	13*	0	1	21	0	5
Nc1ccccc1S(=O)(=O)Nc1ccccc1	5.0*	0	6	1	-1	-10
CN1CCN(C2CC(=O)N(c3ccc(N4CCCCC4)cc3)C2=O)CC1 (centres undefined)	2	0	1	11	/	/
Cc1ccc(/C=C2/Sc3ccc(C(=O)O)cc3NC2=O)cc1	0	0	-3	-9	/	/
O=C(CCCc1ccccc1)Nc1ccc(F)cc1	6.1*	0	-90	-4	-1	-13
COc1ccccc1CNc1ccccc1SC	0	0	4	-17	/	/
Cc1ccc(C(=O)CSc2nc3ccccc3c(=O)n2-c2ccc(Cl)cc2)cc1	1	0	0	-8	/	/
CCCCNc1ncnc(N)c1[N+](=O)[O-]	3	0	21	-1	/	/
COc1ccc(C2CC(C(F)(F)F)n3nc(C(=O)Nc4cccc(C)c4Cl)c(Cl)c3N2)cc1OC (centres undefined)	-1	0	0	5	/	/
Cc1cc(S(=O)(=O)N2CCCC(CNC(=O)c3cc4ccccc4[nH]3)C2)c(C)s1 (centres undefined)	6.2*	0	0	9	0	-2
SMILES	GPR151 activ	FBW7 activator	TEAD-YAP inh	MITF inh	GPR151 conf act	GPR119 counter
CCOC(=O)c1ccc(NC(=O)C(=O)Nc2ccccn2)cc1	-1	0	-64	3	/	/
O=C(CNC(=O)C1CCCCC1)NNC(=O)c1ccccc1Br	5.8*	0	1	7	-1	1
O=C(O)c1ccc(CNCc2ccc(Cl)cc2Cl)cc1	8.9*	1	15	19	-1	-15
Clc1cccc(CN2CCN(c3ncccn3)CC2)c1	3	0	-4	49	/	/
CC(=O)c1c(C)[nH]c(C(=O)N2CCN(c3ccccc3F)CC2)c1C	0	0	4	6	/	/
CSc1ccc(S(=O)(=O)N2CCCCCC2)cc1	5.0*	0	3	15	0	0
O=C(CN(c1cccc(Cl)c1)S(=O)(=O)c1ccc(Cl)cc1)N1CCOCC1	9.1*	0	2	-3	0	-7
Cc1nc2sc(C(=O)c3ccc(Br)cc3)c(N)c2c(C)c1CC(=O)c1ccccc1	7.0*	0	-1	-2	0	-11
N#CCCN(Cc1ccco1)C(=S)NCc1ccc2c(c1)OCO2	-2	0	0	14	/	/
O=C(C[n+]1cccc(Br)c1)c1cccs1	7.8*	1	0	-13	-1	-6
O=S(=O)(NNC(=S)NCC1CCCO1)c1cc(Cl)ccc1Cl (centres undefined)	-1	0	3	6	/	/
Cc1ccc(-n2[nH]c(C)c(C=Nc3cccc(C(=O)O)c3)c2=O)cc1	5.4*!	0	-12	15	0	0
C=CCN1C(=O)/C(=C\c2ccc(C(=O)O)cc2)S/C1=N/c1nnc(CC)s1	1	0	1	6	/	/
Nc1ncnc(Nc2ccc(N=Nc3ccccc3)cc2)c1[N+](=O)[O-]	0	0	3	17	/	/
O=C1/C(=C\c2cccc([N+](=O)[O-])c2)SC(=S)N1N1C(=O)c2ccccc2C1=O	5.0*	0	-10	-6	0	10
COc1cccc(NC(=O)c2sc3nc4c(c(-c5ccc(C)cc5)c3c2N)CCCC4)c1	-1	0	-6	2	/	/
O=C(C1CCCC1)N(c1ccc(Br)cc1)C1C=CS(=O)(=O)C1 (centres undefined)	1	0	11	11	/	/
Cc1ccsc1/C=N/NC(=O)c1ccc(CN2CCOCC2)o1	0	0	-15	-9	/	/
COc1ccc(C(=O)NCCC(=O)NCC2CCCO2)cc1OC (centres undefined)	5.7*	0	-8	-4	0	9
CCc1ccc(CN2CCc3nnc(CNC(C)=O)n3CC2)o1	-1	0	-5	6	/	/
CSc1ccccc1C(=O)N(C)Cc1ccccc1	5.8*	1	-10	3	0	9
O=C(COc1ccc(Cl)cc1Cl)Nc1ncn[nH]1	6.6*	0	42*	13	3	-13
COc1cc(C)c(CN2CCN(C3CCCC3)C(CCO)C2)cc1C (centres undefined)	-1	0	-1	-27	/	/
Cc1cccc(N2CCN(c3ncnc4c3c(-c3ccccc3)cn4-c3cccc(Cl)c3)CC2)c1C	6.1*	0	-5	20	2	22
